# Assay results published in PMC5540273 (PLoS ONE, 2017).
# Tests used:
# Conditions in all cases: concentration: 1 μM, replicates: in singlicate; n = 1
# CDK4-cyclinD1 = tested on: CDK4-cyclinD1
# CDK4-cyclinD3 = tested on: CDK4-cyclinD3
# CDK4 = tested on: CDK4
# CDK5 = tested on: CDK5
# CDK7 = tested on: CDK7
# CDK8 = tested on: CDK8
# CDK9 = tested on: CDK9
# CDKL1 = tested on: CDKL1
# CDKL2 = tested on: CDKL2
# CDKL3 = tested on: CDKL3
# CDKL5 = tested on: CDKL5
# CHEK1 = tested on: CHEK1
# CHEK2 = tested on: CHEK2
# CIT = tested on: CIT
# CLK1 = tested on: CLK1
# CLK2 = tested on: CLK2
# CLK3 = tested on: CLK3
# CLK4 = tested on: CLK4
# CSF1R-autoinhibited = tested on: CSF1R-autoinhibited
# CSF1R = tested on: CSF1R
# 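Also: KINOMEscan kinase panel screen.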
SMILES,%Inh (CDK4-cyclinD1) [%],%Inh (CDK4-cyclinD3) [%],%Inh (CDK4) [%],%Inh (CDK5) [%],%Inh (CDK7) [%],%Inh (CDK8) [%],%Inh (CDK9) [%],%Inh (CDKL1) [%],%Inh (CDKL2) [%],%Inh (CDKL3) [%],%Inh (CDKL5) [%],%Inh (CHEK1) [%],%Inh (CHEK2) [%],%Inh (CIT) [%],%Inh (CLK1) [%],%Inh (CLK2) [%],%Inh (CLK3) [%],%Inh (CLK4) [%],%Inh (CSF1R-autoinhibited) [%],%Inh (CSF1R) [%]
O=C(Nc1n[nH]c2nc(-c3cccs3)c(Br)cc12)C1CCCC1 [SB-743341],11,40,16,24,60,75,27,10,87,0,0,9,9,4,0,18,31,12,0,18
COc1ccc(Nc2nccc(N3CCC(NC(=O)C(C)c4ccc(Cl)cc4)C3)n2)cc1 (stereo not drawn) [GSK1379735],0,0,23,0,0,35,0,100,29,0,9,26,0,26,16,13,0,8,8,27
CSc1ccc(-c2nc3n(c2-c2ccncc2)CCC3)cc1 [SKF-105561],0,0,27,0,0,0,0,7,0,0,6,0,0,11,5,0,13,3,3,40
Cc1ccc(-c2nc(Nc3ccncc3)c3ccccc3n2)s1 [GSK189015],0,0,0,100,0,3,5,0,0,0,14,22,0,42,35,0,0,28,0,4
O=C(Nc1n[nH]c2cc(-c3ccsc3)ccc12)C1CC1 [SB-732932],14,0,86,14,21,0,17,10,94.7,36,17,0,0,0,2,21,0,7,16,16
CC(=O)c1cccc(NC(=O)NC2CCN(c3ccnc(Nc4ccc(F)cc4)n3)C2)c1 (stereo not drawn) [GSK1379710],0,0,38,0,7,76,17,27,59,0,0,10,33,29,24,3,14,0,33,18
CS(=O)(=O)CCNCc1nc(-c2ccc3ncnc(Nc4ccc5c(cnn5Cc5ccccc5)c4)c3c2)cs1.Cl.Cl [GW569716],41,0,39,18,0,41,0,0,11,100,14,0,57,34,24,0,1,5,39,0
COC(=O)C(NC(=O)NC1CCN(c2ccnc(Nc3ccc(F)cc3)n2)C1)c1ccccc1 (stereo not drawn) [GSK1379712],20,4,29,1,14,58,18,0,10,0,3,3,37,0,9,0,0,0,34,5
COc1cccc(CNC(=O)NC2CCN(c3ccnc(Nc4ccc(F)cc4)n3)C2)c1 (stereo not drawn) [GSK1379723],0,15,0,0,0,0,0,0,39,0,6,5,0,19,19,0,0,8,10,2
Cc1ccccc1-c1cc(-c2c[nH]nc2-c2ccccn2)ccn1 [GW680061],0,0,0,0,0,23,0,0,10,0,0,85,4,24,15,0,0,15,10,3
Cc1ccc(NC(=O)Nc2ccc(Cl)cc2)cc1-c1ccc(C(=O)Nc2ccncc2)cc1 [GSK1398472],0,10,2,0,0,8,0,3,19,1,0,19,0,89,32,0,14,42,4,87
O=c1cc(N2CCOCC2)nc2n(Cc3ccccc3F)ccn12 [GSK2297428],0,0,0,0,0,22,0,0,13,0,0,9,0,18,36,0,22,54,7,0
CNc1cc(-c2ccc3c(N)n[nH]c3c2)nc(N)n1 [GSK2224810],3,0,18,0,2,26,0,17,0,0,0,0,84,9,90.2,80,18,89,5,3
CCn1c(-c2ccccc2)nc2cnccc21 [SB-733416],0,6,3,0,0,0,0,0,9,0,4,29,0,23,17,0,0,3,0,13
Cl.Cl.Cl.N#Cc1ccc(CCNc2nccc(-c3cccc(CN4CCNCC4)c3)n2)cc1 [GSK2137462],0,24,0,0,69,0,22,2,6,0,0,0,0,82,17,23,0,15,0,8
O=c1cc(N2CCOCC2)nc2n(Cc3cccc(Cl)c3Cl)c3ccccc3n12 [GSK2299009],0,0,31,16,0,0,6,15,14,0,7,3,0,21,27,2,1,8,0,28
COC(=O)c1cccc(NC(=O)NC2CCN(c3ccnc(Nc4ccc(OC)cc4)n3)C2)c1 (stereo not drawn) [GSK1379746],34,0,19,0,0,48,1,14,77,0,0,0,0,0,21,100,0,24,28,0
COc1ccc(-c2coc3ccc(-c4nnc(C)o4)cc23)cc1,0,0,0,0,0,0,0,24,0,0,51,0,13,16,3,22,0,27,7,9
Cc1ccc(NC(=O)Nc2ccccc2)cc1-c1ccc(C(=O)Nc2ccncc2)cc1 [GSK1398471],0,0,0,0,0,0,0,0,23,1,11,0,0,93,20,0,7,14,0,84
CNC(=O)c1ccc(C)c(-n2c(C)cc(OCc3ccc(F)cc3F)c(Br)c2=O)c1,0,0,0,0,4,4,0,91.9,3,25,0,0,0,0,11,0,0,0,0,0
c1ccc(-c2ccnc3[nH]ccc23)cc1 [SB-693578],0,19,22,0,6,35,0,2,12,0,9,12,0,3,12,8,29,5,47,8
